PubChem BioAssay (EPA / NIEHS)
Calls of active or inactive are those of the source. How the source made its calls: active means hit-call score of the fitted dose curve at least 0.9, where 1 is the maximum; inactive means score below 0.9.

Key:
Details in all cases: mRNA level, 48 h; actives raise or lower the signal
[1] = read-out: Heat shock 70 kDa protein 1 (HSPA1A), gene 3303; assay: LTEA_HepaRG_HSPA1A: Life Technologies and Expression Analysis (LTEA) Assay for Heat shock 70 kDa protein 1 (HSPA1A) using HepaRG (AID 2283502)
In short: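 Differentiated human HepaRG cells in serum-free induction medium were exposed in duplicate for 48 h to eight concentrations (top 100 uM, half-log steps, 0.5% DMSO). HSPA1A mRNA was quantified by qRT-PCR, normalized to ACTB, GAPDH and POLR2A, and fitted bidirectionally against DMSO.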

[2] = read-out: 3-Hydroxy-3-Methylglutaryl-CoA Synthase 2 (HMGCS2), HMGCS2 (gene 3158); assay: LTEA_HepaRG_HMGCS2: Life Technologies and Expression Analysis (LTEA) Assay for 3-Hydroxy-3-Methylglutaryl-CoA Synthase 2 (HMGCS2) using HepaRG (AID 2283504)
In short: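 Readout is HMGCS2 transcript by qRT-PCR, housekeeping-normalised (ACTB/GAPDH/POLR2A) and fitted bidirectionally against 0.5% DMSO. Differentiated HepaRG cells received chemicals 48 h, duplicate wells, eight half-log concentrations topping at 100 uM.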

HGF (gene 3082) = assay: LTEA_HepaRG_HGF: Life Technologies and Expression Analysis (LTEA) Assay for Hepatocyte Growth Facto (HGF) using HepaRG (AID 2283505)
In short: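 HGF transcript was quantified by TaqMan qRT-PCR against three housekeeping genes after 48 h treatment of HepaRG cells. Exposure ran in duplicate over eight half-log steps topping at 100 uM in 0.5% DMSO vehicle.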

[3] = read-out: Insulin Like Growth Factor 1 (IGF1), IGF1 (gene 3479); assay: LTEA_HepaRG_IGF1: Life Technologies and Expression Analysis (LTEA) Assay for Insulin Like Growth Factor 1 (IGF1) using HepaRG (AID 2283506)
In short: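 Differentiated human HepaRG cells were dosed for 48 h in serum-free induction medium with 0.5% DMSO, eight half-log concentrations up to 100 uM, in duplicate. IGF1 mRNA was quantified by qRT-PCR normalized to ACTB, GAPDH, POLR2A; bidirectional fitting versus DMSO.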

[4] = read-out: Intercellular Adhesion Molecule 1 (ICAM1), ICAM1 (gene 3383); assay: LTEA_HepaRG_ICAM1: Life Technologies and Expression Analysis (LTEA) Assay for Intercellular Adhesion Molecule 1 (ICAM1) using HepaRG (AID 2283507)
In short: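 ICAM1 transcript levels measured by qRT-PCR, normalized to three housekeeping genes (ACTB, GAPDH, POLR2A), after 48 h chemical exposure of HepaRG cells. Duplicate eight-point half-log series from 100 uM in 0.5% DMSO; gain or loss fitted against vehicle.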

[5] = read-out: Insulin-like growth factor-binding protein 1 (IGFBP1), IGFBP1 (gene 3484); assay: LTEA_HepaRG_IGFBP1: Life Technologies and Expression Analysis (LTEA) Assay for Insulin-like growth factor-binding protein 1 (IGFBP1) using HepaRG (AID 2283508)
In short: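 Read-out is qRT-PCR transcript level normalized to three housekeeping genes, fitted in both directions against 0.5% DMSO. Differentiated HepaRG cells received eight half-log concentrations (top 100 uM) in duplicate for 48 h in serum-free induction medium.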

[6] = read-out: Interleukin 6 Receptor (IL6R), IL6R (gene 3570); assay: LTEA_HepaRG_IL6R: Life Technologies and Expression Analysis (LTEA) Assay for Interleukin 6 Receptor (IL6R) using HepaRG (AID 2283510)
In short: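 Differentiated human HepaRG cells, plated 48 h then switched to serum-free induction medium, were dosed in duplicate for 48 h at eight half-log concentrations up to 100 uM in 0.5% DMSO. IL6R mRNA quantified by qRT-PCR, normalized to ACTB/GAPDH/POLR2A; bidirectional fit versus DMSO.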

[7] = read-out: Keratin 19 (KRT19), KRT19 (gene 3880); assay: LTEA_HepaRG_KRT19: Life Technologies and Expression Analysis (LTEA) Assay for Keratin 19 (KRT19) using HepaRG (AID 2283512)
In short: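 KRT19 transcript measured by TaqMan qRT-PCR, referenced to three housekeeping genes, after HepaRG cells received test chemicals for 48 h. Eight half-log concentrations, top 100 uM, 0.5% DMSO vehicle; increases and decreases both fitted.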

[8] = read-out: JUN Transcription Factor, JUN (gene 3725); assay: LTEA_HepaRG_JUN: Life Technologies and Expression Analysis (LTEA) Assay for JUN Transcription Factor using HepaRG (AID 2283513)
In short: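 Differentiated HepaRG cells were exposed to chemicals for 48 h in serum-free induction medium, 8 concentrations from 100 uM in half-log steps, 0.5% DMSO vehicle, in duplicate. JUN mRNA was quantified by TaqMan qRT-PCR, normalized to ACTB, GAPDH, POLR2A.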

[9] = read-out: Lipase C (LIPC), LIPC (gene 3990); assay: LTEA_HepaRG_LIPC: Life Technologies and Expression Analysis (LTEA) Assay for Lipase C (LIPC) using HepaRG (AID 2283514)
In short: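 Read-out is LIPC transcript level by TaqMan qRT-PCR, normalized to three housekeeping genes, after 48 h chemical treatment of human HepaRG liver cells. Curves span eight concentrations topping at 100 uM; activity in either direction scored relative to 0.5% DMSO.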

[10] = read-out: Lipoprotein lipase (LPL), LPL (gene 4023); assay: LTEA_HepaRG_LPL: Life Technologies and Expression Analysis (LTEA) Assay for Lipoprotein lipase (LPL) using HepaRG (AID 2283515)
In short: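 Read-out is LPL transcript level by qRT-PCR, normalized to three housekeeping genes and fitted bidirectionally against the DMSO control. Human HepaRG cells received chemicals for 48 h at up to 100 uM.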

[11] = read-out: matrix metalloproteinase-10 (MMP10), MMP10 (gene 4319); assay: LTEA_HepaRG_MMP10: Life Technologies and Expression Analysis (LTEA) Assay for matrix metalloproteinase-10 (MMP10) using HepaRG (AID 2283517)
In short: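 Gain or loss of MMP10 mRNA is fitted relative to the 0.5% DMSO vehicle. The human hepatic line HepaRG receives a 48-hour serum-free exposure, in duplicate, with a maximum concentration of 100 uM.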

MYC, MYC (gene 4609) = assay: LTEA_HepaRG_MYC: Life Technologies and Expression Analysis (LTEA) Assay for MYC using HepaRG (AID 2283518)
In short: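 MYC transcript changes, up or down relative to 0.5% DMSO, from TaqMan qRT-PCR normalized to three housekeeping genes. Human HepaRG cultures received chemicals for 48 h at eight half-log concentrations up to 100 uM, in duplicate.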

[12] = read-out: matrix metalloproteinase-3 (MMP3), MMP3 (gene 4314); assay: LTEA_HepaRG_MMP3: Life Technologies and Expression Analysis (LTEA) Assay for matrix metalloproteinase-3 (MMP3) using HepaRG (AID 2283519)
In short: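 HepaRG, human; 48 h dosing, 8 conc. (max 100 uM, half-log), duplicate, 0.5% DMSO. Readout: MMP3 transcript by Fluidigm TaqMan qRT-PCR, ACTB/GAPDH/POLR2A-normalised. Gain or loss fitted vs DMSO.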

[13] = read-out: Paternally Expressed 10 (PEG10), PEG10 (gene 23089); assay: LTEA_HepaRG_PEG10: Life Technologies and Expression Analysis (LTEA) Assay for Paternally Expressed 10 (PEG10) using HepaRG (AID 2283520)
In short: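 Differentiated HepaRG cells, plated 48 h then switched to serum-free induction medium, were exposed in duplicate for 48 h to eight half-log concentrations topping at 100 uM in 0.5% DMSO. PEG10 mRNA was quantified by TaqMan qRT-PCR, normalised to ACTB, GAPDH and POLR2A.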

[14] = read-out: Nuclear factor NF-kappa-B p105 subunit (Homo sapiens) (UniProt P19838); assay: LTEA_HepaRG_NFKB1: Life Technologies and Expression Analysis (LTEA) Assay for Nuclear Factor Kappa B Subunit 1 (NFKB1) using HepaRG (AID 2283521)
In short: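 Differentiated human HepaRG cells in serum-free induction medium with 0.5% DMSO were exposed for 48 h to eight half-log concentrations, top 100 uM, in duplicate. NFKB1 mRNA measured by Fluidigm TaqMan qRT-PCR, normalised to ACTB, GAPDH and POLR2A; bidirectional fit versus DMSO.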

[15] = read-out: Interleukin 6 (IL6), IL6 (gene 3569); assay: LTEA_HepaRG_IL6: Life Technologies and Expression Analysis (LTEA) Assay for Interleukin 6 (IL6) using HepaRG (AID 2283509)
In short: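 HepaRG, ~100,000 cells/well, 48 h pre-culture; serum-free induction medium; cmpd 8-pt half-log from 100 uM, 0.5% DMSO, duplicate, 48 h. Lysis in RLT, TaqMan qRT-PCR; gain or loss vs DMSO.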

[16] = read-out: MicroRNA 122 (MIR122), gene 406906; assay: LTEA_HepaRG_MIR122: Life Technologies and Expression Analysis (LTEA) Assay for MicroRNA 122 (MIR122) using HepaRG (AID 2283516); further: the transcript read is the microRNA miR-122
In short: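 Differentiated human HepaRG cells were exposed 48 h in serum-free induction medium to eight half-log concentrations (top 100 uM, 0.5% DMSO). Transcript level was measured by TaqMan qRT-PCR, normalized to ACTB, GAPDH and POLR2A, and fitted bidirectionally versus DMSO.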

Measured: AC50

Sequence of Nuclear factor NF-kappa-B p105 subunit (Homo sapiens) (P19838 whole entry, looked up): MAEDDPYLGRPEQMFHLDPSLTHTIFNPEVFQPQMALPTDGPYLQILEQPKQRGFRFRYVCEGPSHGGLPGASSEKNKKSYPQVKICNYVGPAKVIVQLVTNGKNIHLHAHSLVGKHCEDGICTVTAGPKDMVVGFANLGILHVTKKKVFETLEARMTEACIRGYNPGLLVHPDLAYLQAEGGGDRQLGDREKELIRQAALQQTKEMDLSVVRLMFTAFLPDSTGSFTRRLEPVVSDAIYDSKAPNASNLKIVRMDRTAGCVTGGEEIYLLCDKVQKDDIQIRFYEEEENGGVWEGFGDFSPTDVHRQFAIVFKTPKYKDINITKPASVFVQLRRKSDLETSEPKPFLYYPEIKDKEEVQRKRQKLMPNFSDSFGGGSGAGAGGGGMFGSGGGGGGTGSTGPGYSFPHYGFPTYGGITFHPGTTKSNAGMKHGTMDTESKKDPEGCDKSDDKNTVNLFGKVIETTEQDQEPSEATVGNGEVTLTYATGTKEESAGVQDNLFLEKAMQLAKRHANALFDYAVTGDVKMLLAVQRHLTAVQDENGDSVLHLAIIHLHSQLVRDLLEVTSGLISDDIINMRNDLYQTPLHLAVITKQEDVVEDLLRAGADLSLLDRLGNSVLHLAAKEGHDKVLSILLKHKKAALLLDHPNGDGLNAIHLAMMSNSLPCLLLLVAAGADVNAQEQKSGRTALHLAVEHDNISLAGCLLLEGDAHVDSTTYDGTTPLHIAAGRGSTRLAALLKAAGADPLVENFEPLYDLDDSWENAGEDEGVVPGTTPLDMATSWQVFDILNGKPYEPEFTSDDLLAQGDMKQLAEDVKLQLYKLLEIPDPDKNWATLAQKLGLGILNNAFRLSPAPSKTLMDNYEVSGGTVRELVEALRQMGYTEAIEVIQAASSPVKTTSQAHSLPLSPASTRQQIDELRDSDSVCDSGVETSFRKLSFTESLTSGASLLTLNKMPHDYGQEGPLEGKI

CCCCCCCCn1sccc1=O
inactive: [1] | [3] | [4] | [5] | [7] | [8] | [10] | MYC, MYC (gene 4609) | [12] | [14]
active: [2] 84.8 µM | HGF (gene 3082) 81.3 µM | [6] 99.3 µM | [9] 80.9 µM | [11] 76.6 µM | [13] 52 µM

Clc1ccc(C(c2ccc(Cl)cc2)C(Cl)(Cl)Cl)cc1
active: [1] 23.3 µM | [3] 50 µM | [9] 84.5 µM | [10] 50 µM
inactive: [2] | HGF (gene 3082) | [4] | [5] | [15] | [6] | [7] | [8] | [16] | [11] | MYC, MYC (gene 4609) | [12] | [13] | [14]
